Most compounds without a hit are left out; they make up all but 6.5% or so of the library.
A340 absorber: compounds absorbing at 340 nm; compound absorbance at 340 nm, fold over control; fold change at 10 µM; 65,000 tested, under 10 active; AID 708;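 active = at 10 µM dose, initial 340 nm absorbance at least 2 fold that of control wells; inactive = change under 2 fold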;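 also: initial absorbance extrapolated from kinetic A340 decline of NADH oxidation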
Spn MK inh: inhibitors of Streptococcus pneumoniae mevalonate kinase. purified MK, PK/LDH-coupled NADH absorbance 340 nm. inhibition, % at 10 µM. actives 0.48% (n = 65,000);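 active = ranked among the strongest by inhibition in the single 10 µM screen, a fixed top-ranked set picked for dose follow-up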
PMK inhibit: blocks S. pneumoniae phosphomevalonate kinase. AID 539. purified PMK, PK/LDH-coupled NADH absorbance 340 nm. inhibition, % at 10 µM. actives 0.49% (n = 65,000);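 active = top-ranked compounds by inhibition in the single 10 µM screen, taking a fixed number of the strongest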;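 also: 0% = full reaction with DMSO carrier and 100% = background rate without enzyme reaction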
Autofluor 339: intrinsic fluorescence of library compounds, ex339/em460 – biochemical, MLSMR library, data from DPM-DC assay, artefact control, profiling panel; compound autofluorescence, ex339/em460 nm, NADH buffer; hits give high values; 1 = no-compound wells, NADH background; fluorescence fold increase at 10 µM; actives 5.5% (n = 65,000); AID 709;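 active = at 10 µM, mean starting fluorescence two-fold or more over control wells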;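 also: signal is the first read of a kinetic run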
DPM-DC inhibit: blocks S. pneumoniae diphosphomevalonate decarboxylase | AID 556 | calls only at 10 µM | actives 0.49% (n = 65,000) | purified DPM-DC, PK/LDH coupled NADH fluorescence;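 active = the 320 compounds with the highest percent inhibition in the single-dose primary screen, excluding strongly autofluorescent ones, cut at about 32% in these data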;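 also: kinetic rate of NADH fluorescence loss reporting ADP formed by the decarboxylase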
NADH coupling: inhibition of NAD/NADH coupling enzymes, library profiling; coupled PK/LDH NADH assays, four targets; IC50, µM (highest dose often 10 µM), for inactives: at the top dose inhibition; actives 0.02% (n = 65,000);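 active = single-dose screening hits from any of four coupled enzyme assays that gave an IC50 when retested across doses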;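 also: the DPM-DC format reads NADH fluorescence rather than 340 nm absorbance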
* marks the source's active call; other numbers are inactive results; i = inactive; . = no result given; + = active, no number.

SMILES	A340 absorber	Spn MK inh	PMK inhibit	Autofluor 339	DPM-DC inhibit	NADH coupling
Cc1cc(C(F)F)n2nc(C(=O)Nc3cccc(C(F)(F)F)c3)nc2n1	1	4	7	1.1	i	4%
CCOC(=O)c1c(C)n(C)c2ccc(O)c(CN3CCC(C)CC3)c12	1	48*	7	1.1	i	18%
Cc1ccc(-c2nnc3ccc(SCC(=O)Nc4cc(C)on4)nn23)cc1	1	3	10	2*	i	5%
CCOC(=O)C1=C(c2ccccc2)N=C2SCC(=O)N2C1c1ccc2c(c1)OCO2 (centres undefined)	1.1	0	0	1.1	i	0%
Cc1cc(C)n(-c2nc3c(c(=O)n(C)c(=O)n3C)n2Cc2cccc(Br)c2)n1	1	10	10	1.1	i	7%
CCCc1cc(=O)[nH]c(SCC(=O)c2cc(C)n(C(C)COC)c2C)n1 (centres undefined)	1	10	13	1.1	i	8%
Cc1ccc(Nc2nc(OC(C(F)(F)F)C(F)(F)F)nc(N3CCOCC3)n2)cc1	1	9	3	1.1	i	5%
CCCCn1c(=NC(=O)c2ccco2)c(C(=O)OCC)cc2c(=O)n3ccccc3nc21	1	12	0	2.2*	.	6%
COC(=O)Cc1c(C)c2ccc(OCC(C)=O)c(C)c2oc1=O	1.1	6	8	3.8*	.	7%
CCOC(=O)C(C)Sc1ccc2nnc(-c3ccc(F)cc3)n2n1 (centres undefined)	1	0	15	2.1*	i	8%
Cc1nc2nc(-c3cccnc3)nn2c(C)c1Cl	1	8	9	1	i	2%
COc1cccc(CNCC(=O)N2C(C)CCCC2C)c1 (centres undefined)	1.1	34	3	1.1	i	12%
CCOC(=O)C(C(=O)OCC)C(=O)c1cc(OC)c(OC)c(OC)c1	1	2	14	1.3	i	5%
CCOc1ccc2[nH]c(=O)c(CN(CCO)C(=O)c3ccc(F)cc3)cc2c1	1.1	17	2	3.4*	i	15%
O=C(Nc1ccc2c(c1)C(=O)N(C1CCCCC1)C2=O)C1CCCO1 (centres undefined)	1	7	1	2.5*	.	2%
COCCCn1c(=NC(=O)c2ccc3c(c2)OCO3)c(C#N)cc2c(=O)n3cccc(C)c3nc21	1.1	4	8	1.3	i	4%
CCOC(=O)c1c(C)oc2ccc(O)c(CN3CCCCC3)c12	0.99	3	11	1.1	i	5%
COc1cccc(Cn2c(N)c(C#N)c3nc4ccccc4nc32)c1OC	1	4	8	3.4*	.	6%
CCN(c1ccccc1)S(=O)(=O)c1ccc2[nH]cc(C(=O)N3CCOCC3)c(=O)c2c1	1.1	0	22	2.1*	.	11%
Cc1onc(-c2ccccc2Cl)c1C(=O)Nc1cccc(-c2nc3ncccn3c2C)c1	1	0	12	5.2*	.	6%
Oc1oc(-c2ccco2)nc1C=Nc1cccc(Cl)c1	1.1	0	5	1	i	4%
COc1cccc(CNCc2ccccn2)c1OC	1	53*	12	1.1	i	22%
CCC1CC2(C)NC(=O)c3c(sc4c3CC(C)(C)OC4)N2C1=O (centres undefined)	1	5	3	2.3*	.	4%
COc1ccc(NS(=O)(=O)c2cccc(-c3nnc4n3CCCCC4)c2)cc1	1	4	0	1.1	i	1%
CC(C)OC(=O)Cn1cnc2ccc(Br)cc2c1=O	1	9	14	1.1	i	8%
SMILES	A340 absorber	Spn MK inh	PMK inhibit	Autofluor 339	DPM-DC inhibit	NADH coupling
CN(C)C=Nc1ncc2c3ccccc3n(CCN(C)C)c2c1C#N	1.2	10	16	2.3*	i	16%
CCOC(=O)c1c(C)[nH]c(NC(=O)N2CCOCC2)c1C	1	12	0	1.1	i	4%
O=C(CSc1nc2ccccc2[nH]1)N1CCN(c2ccc(F)cc2)CC1	1	11	5	1.1	i	5%
COc1cc(-c2noc(-c3cccs3)n2)cc(OC)c1OC	1	5	11	1.1	i	6%
CCn1cc(C(=O)Nc2ccc(-n3cnnn3)c(OC)c2)c(=O)c2ccc(C)nc21	1.1	7	9	1.1	i	5%
O=C(Nc1ccon1)c1cnc2sccn2c1=O	1.1	5	0	3.2*	i	8%
CCCCSc1nc(N)c(C#N)c(-c2cccs2)c1C#N	1.1	5	0	1.2	i	2%
CC1CCc2sc3c(c2C1)c1ncnn1c(=O)n3CC(=O)c1ccc(Br)cc1 (centres undefined)	1.1	3	5	1.1	i	3%
CC1CN(c2cc3nccnc3cc2F)CC(C)O1 (centres undefined)	1.1	10	6	1.2	i	5%
Cc1c(CCC(=O)O)c(=O)oc2cc3occ(-c4ccc(F)cc4)c3cc12	1.1	11	8	1.6	i	9%
COc1ccccc1-c1nc(C#N)c(NCc2ccc(F)cc2)o1	1	12	12	3.9*	.	12%
Cc1cccn2c(=O)c3cc(C(=O)NCCCN4CCCC4=O)n(C)c3nc12	1.1	0	12	5*	.	6%
CCOc1cc2c(C)cc(=O)oc2cc1Cl	1	3	14	1.8	i	8%
CCCCn1cnc2c(cnn2-c2ccc(F)cc2)c1=O	0.98	5	13	1.1	i	6%
COc1ccc(C2Nc3ccccc3C(=O)N2Cc2ccco2)cc1COc1ccc(NC(C)=O)cc1 (centres undefined)	1.1	0	1	3.8*	.	1%
COCCn1c(-c2ccc(-c3ccccc3Cl)o2)nc2c1c(=O)[nH]c(=O)n2CC(C)C	1.1	12	13	2.1*	.	13%
O=C1c2ccccc2NC(c2cccc(F)c2)N1Cc1ccco1 (centres undefined)	0.99	6	4	3*	.	5%
N#Cc1nc(COc2ccccc2)oc1NCCN1CCOCC1	1	5	17	1.1	i	4%
Cc1ccc2c(c1)c1c(n2CC2COC(C)(C)O2)C(=O)CCC1 (centres undefined)	1	9	1	2.2*	.	5%
COc1ccc(S(=O)(=O)N2CCC(C(=O)N3CCCCCC3)CC2)cc1	1	0	8	1.1	i	3%
CC(C)(C)P(=O)(CO)c1ccccc1 (centres undefined)	1.1	11	0	1.1	i	4%
COc1ccc(CCNC(=O)CC2Nc3cc(C)c(C)cc3NC2=O)cc1OC (centres undefined)	1.1	2	14	2.1*	i	6%
Cc1cc(=O)oc2cc(OCC(=O)N3CCc4ccccc4C3)ccc12	1.1	11	3	2	i	9%
Cc1n[nH]c(C)c1-c1nc2ccccc2[nH]1	1	3	10	1	i	4%
Brc1ccc(OCCOCCN2CCOCC2)cc1	1	2	9	1.1	i	4%
COCCn1nnnc1CN(Cc1cc2cc(OC)c(OC)cc2[nH]c1=O)C1CCCC1	1.2	1	8	2.7*	i	8%

High-throughput results (PubChem)
